Measurements from ChEMBL document CHEMBL1961873, “Compounds: GSK PKIS; Assays: Nanosyn kinase panel” (2012).

Tests used:
[1] = biological target: Ribosomal protein S6 kinase alpha-6 (Homo sapiens) (UniProt Q9UK32); conditions: at 1 µM;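 further: each value is a mean inhibition of RSK4 from a GSK PKIS panel screen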
[2] = biological target: T1, Serine/threonine-protein kinase Sgk1 (Homo sapiens) (UniProt O00141); conditions: at 0.1 µM
T1 sequence (whole entry): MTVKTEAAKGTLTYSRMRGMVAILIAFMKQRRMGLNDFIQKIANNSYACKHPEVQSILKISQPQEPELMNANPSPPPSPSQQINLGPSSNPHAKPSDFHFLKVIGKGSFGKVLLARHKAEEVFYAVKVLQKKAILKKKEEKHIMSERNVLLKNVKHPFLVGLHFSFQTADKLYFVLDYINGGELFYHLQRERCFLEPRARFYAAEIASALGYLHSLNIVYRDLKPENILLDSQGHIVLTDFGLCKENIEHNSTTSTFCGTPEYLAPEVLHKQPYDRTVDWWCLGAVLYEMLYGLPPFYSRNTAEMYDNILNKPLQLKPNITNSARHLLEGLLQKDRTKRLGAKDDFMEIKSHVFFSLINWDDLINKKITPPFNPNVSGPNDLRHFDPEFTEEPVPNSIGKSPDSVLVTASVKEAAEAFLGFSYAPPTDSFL

[3] = biological target: T1, Serine/threonine-protein kinase Sgk1 (Homo sapiens); conditions: at 1 µM
[4] = biological target: T2, Serine/threonine-protein kinase Sgk2 (Homo sapiens) (UniProt Q9HBY8); conditions: at 0.1 µM
T2 sequence (whole entry): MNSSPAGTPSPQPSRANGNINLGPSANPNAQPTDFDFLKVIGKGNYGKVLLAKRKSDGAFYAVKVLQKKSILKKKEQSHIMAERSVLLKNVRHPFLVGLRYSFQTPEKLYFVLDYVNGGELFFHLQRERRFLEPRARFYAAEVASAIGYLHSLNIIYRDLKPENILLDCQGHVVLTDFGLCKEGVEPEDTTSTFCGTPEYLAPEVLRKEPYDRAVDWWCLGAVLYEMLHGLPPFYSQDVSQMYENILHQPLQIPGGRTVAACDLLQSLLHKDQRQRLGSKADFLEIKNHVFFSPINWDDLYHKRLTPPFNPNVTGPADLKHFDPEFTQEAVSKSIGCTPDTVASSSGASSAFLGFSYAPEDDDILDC

[5] = biological target: T2, Serine/threonine-protein kinase Sgk2 (Homo sapiens); conditions: at 1 µM
[6] = biological target: T3, Serine/threonine-protein kinase Sgk3 (Homo sapiens) (UniProt Q96BR1); conditions: at 0.1 µM
T3 sequence (whole entry): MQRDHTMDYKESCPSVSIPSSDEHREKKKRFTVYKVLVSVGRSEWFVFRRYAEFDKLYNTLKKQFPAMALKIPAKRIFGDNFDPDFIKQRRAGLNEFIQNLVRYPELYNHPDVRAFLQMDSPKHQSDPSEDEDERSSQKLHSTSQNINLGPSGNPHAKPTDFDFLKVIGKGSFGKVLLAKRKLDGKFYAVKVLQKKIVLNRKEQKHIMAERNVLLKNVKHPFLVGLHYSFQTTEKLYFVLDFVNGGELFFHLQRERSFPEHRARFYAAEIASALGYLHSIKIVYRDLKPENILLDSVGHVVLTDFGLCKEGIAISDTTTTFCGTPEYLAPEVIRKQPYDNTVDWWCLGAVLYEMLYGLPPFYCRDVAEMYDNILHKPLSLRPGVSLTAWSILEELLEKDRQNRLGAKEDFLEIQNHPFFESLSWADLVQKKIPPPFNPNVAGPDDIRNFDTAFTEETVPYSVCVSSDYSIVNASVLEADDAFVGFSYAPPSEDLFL

[7] = biological target: T3, Serine/threonine-protein kinase Sgk3 (Homo sapiens); conditions: at 1 µM
[8] = biological target: 5'-AMP-activated protein kinase catalytic subunit alpha-1 (Homo sapiens) (UniProt Q13131); conditions: at 0.1 µM
Sequence of 5'-AMP-activated protein kinase catalytic subunit alpha-1 (Homo sapiens) (Q13131 whole entry, looked up): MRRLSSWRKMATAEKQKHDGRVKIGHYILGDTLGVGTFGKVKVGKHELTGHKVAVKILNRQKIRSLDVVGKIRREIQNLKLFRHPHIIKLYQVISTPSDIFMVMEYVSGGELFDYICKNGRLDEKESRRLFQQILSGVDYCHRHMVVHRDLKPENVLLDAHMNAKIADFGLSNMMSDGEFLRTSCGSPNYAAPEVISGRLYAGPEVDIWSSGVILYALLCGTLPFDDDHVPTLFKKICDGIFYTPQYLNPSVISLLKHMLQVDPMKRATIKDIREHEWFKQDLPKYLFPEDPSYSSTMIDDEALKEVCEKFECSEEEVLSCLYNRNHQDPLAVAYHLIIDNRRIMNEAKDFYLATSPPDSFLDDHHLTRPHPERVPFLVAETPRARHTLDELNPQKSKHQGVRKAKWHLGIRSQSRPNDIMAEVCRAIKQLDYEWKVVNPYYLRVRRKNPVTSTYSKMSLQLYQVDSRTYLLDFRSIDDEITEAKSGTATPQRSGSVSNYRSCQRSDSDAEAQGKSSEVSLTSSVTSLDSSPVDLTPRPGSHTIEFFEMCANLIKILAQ

[9] = biological target: 5'-AMP-activated protein kinase catalytic subunit alpha-1 (Homo sapiens) (UniProt Q13131); conditions: at 1 µM
[10] = biological target: 5'-AMP-activated protein kinase catalytic subunit alpha-2 (Homo sapiens) (UniProt P54646); conditions: at 0.1 µM
Sequence of 5'-AMP-activated protein kinase catalytic subunit alpha-2 (Homo sapiens) (P54646 whole entry, looked up): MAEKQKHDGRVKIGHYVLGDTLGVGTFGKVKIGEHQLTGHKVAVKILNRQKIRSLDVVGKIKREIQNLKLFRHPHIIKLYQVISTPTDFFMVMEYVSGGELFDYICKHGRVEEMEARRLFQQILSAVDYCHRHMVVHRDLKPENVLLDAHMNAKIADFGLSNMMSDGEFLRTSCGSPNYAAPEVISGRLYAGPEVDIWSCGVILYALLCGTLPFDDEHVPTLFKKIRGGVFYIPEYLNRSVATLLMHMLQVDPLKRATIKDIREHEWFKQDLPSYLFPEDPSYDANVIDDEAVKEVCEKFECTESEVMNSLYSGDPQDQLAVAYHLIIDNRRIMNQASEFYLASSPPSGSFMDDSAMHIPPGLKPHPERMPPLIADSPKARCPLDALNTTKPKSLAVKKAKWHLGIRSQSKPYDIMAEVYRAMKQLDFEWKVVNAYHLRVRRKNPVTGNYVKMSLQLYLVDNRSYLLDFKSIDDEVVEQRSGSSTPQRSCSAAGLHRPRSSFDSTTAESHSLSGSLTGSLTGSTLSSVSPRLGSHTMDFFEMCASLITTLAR

[11] = biological target: 5'-AMP-activated protein kinase catalytic subunit alpha-2 (Homo sapiens) (UniProt P54646); conditions: at 1 µM
[12] = biological target: T4, NUAK family SNF1-like kinase 1 (Homo sapiens) (UniProt O60285); conditions: at 0.1 µM
T4 sequence (whole entry): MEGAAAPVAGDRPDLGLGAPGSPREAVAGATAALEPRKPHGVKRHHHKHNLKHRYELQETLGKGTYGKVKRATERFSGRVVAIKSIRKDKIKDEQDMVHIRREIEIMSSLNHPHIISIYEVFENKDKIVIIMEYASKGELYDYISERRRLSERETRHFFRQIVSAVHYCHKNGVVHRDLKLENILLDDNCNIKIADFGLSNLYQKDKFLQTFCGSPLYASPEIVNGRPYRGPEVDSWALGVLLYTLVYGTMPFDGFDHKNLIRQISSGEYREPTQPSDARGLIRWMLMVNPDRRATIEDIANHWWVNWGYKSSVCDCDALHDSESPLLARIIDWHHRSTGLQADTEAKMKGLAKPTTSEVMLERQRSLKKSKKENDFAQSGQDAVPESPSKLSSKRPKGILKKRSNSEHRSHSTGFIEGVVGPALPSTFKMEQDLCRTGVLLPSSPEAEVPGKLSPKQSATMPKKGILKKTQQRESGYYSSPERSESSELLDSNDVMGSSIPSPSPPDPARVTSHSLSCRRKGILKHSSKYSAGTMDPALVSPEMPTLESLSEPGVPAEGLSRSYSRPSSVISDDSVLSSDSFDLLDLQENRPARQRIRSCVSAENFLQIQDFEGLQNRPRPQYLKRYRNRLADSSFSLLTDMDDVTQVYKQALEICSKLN

[13] = biological target: T4, NUAK family SNF1-like kinase 1 (Homo sapiens); conditions: at 1 µM
[14] = biological target: T5, Serine/threonine-protein kinase BRSK1 (Homo sapiens) (UniProt Q8TDC3); conditions: at 0.1 µM
T5 sequence (whole entry): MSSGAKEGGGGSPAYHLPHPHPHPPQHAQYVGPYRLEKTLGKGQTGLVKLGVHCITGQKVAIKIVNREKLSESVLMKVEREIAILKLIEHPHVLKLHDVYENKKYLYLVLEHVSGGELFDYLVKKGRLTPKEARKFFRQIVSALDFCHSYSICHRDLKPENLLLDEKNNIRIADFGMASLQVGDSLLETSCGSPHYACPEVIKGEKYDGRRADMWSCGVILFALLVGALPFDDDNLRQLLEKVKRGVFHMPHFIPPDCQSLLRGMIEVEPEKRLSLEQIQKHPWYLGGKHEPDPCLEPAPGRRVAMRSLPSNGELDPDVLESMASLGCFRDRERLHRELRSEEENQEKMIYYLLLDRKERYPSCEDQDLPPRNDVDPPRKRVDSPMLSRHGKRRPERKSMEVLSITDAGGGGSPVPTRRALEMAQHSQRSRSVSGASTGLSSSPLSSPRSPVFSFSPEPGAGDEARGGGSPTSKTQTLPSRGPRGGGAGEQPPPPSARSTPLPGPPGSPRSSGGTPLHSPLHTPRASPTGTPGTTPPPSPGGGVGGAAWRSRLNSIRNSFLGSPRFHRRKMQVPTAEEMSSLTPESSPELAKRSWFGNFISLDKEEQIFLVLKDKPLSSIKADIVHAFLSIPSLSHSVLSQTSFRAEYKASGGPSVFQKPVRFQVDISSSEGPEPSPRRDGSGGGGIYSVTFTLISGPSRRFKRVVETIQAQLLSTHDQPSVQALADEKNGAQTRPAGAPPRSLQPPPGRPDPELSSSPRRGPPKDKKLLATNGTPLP

[15] = biological target: T5, Serine/threonine-protein kinase BRSK1 (Homo sapiens); conditions: at 1 µM
[16] = biological target: T6, Serine/threonine-protein kinase BRSK2 (Homo sapiens) (UniProt Q8IWQ3); conditions: at 0.1 µM
T6 sequence (whole entry): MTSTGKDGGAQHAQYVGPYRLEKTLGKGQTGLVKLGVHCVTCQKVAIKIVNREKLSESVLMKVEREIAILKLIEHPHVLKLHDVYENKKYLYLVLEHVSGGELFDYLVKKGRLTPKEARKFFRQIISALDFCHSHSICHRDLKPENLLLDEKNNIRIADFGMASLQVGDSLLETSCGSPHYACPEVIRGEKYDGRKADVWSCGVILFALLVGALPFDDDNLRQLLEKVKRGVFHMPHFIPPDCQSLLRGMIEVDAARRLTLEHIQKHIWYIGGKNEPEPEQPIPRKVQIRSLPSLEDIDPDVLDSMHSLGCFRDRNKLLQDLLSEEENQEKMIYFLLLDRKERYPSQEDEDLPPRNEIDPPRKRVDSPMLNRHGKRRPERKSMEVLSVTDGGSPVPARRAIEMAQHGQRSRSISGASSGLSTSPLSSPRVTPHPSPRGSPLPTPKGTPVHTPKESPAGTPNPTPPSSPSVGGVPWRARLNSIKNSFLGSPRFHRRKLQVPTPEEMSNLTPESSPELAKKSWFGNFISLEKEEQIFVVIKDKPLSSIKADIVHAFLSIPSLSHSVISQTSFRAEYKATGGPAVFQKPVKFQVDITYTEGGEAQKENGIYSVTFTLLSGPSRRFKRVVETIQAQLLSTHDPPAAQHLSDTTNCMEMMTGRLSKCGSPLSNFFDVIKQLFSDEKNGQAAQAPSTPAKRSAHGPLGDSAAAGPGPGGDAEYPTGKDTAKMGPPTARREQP

[17] = biological target: T6, Serine/threonine-protein kinase BRSK2 (Homo sapiens); conditions: at 1 µM
[18] = biological target: Calcium/calmodulin-dependent protein kinase type 1D (Homo sapiens) (UniProt Q8IU85); conditions: at 0.1 µM
Sequence of Calcium/calmodulin-dependent protein kinase type 1D (Homo sapiens) (Q8IU85 whole entry, looked up): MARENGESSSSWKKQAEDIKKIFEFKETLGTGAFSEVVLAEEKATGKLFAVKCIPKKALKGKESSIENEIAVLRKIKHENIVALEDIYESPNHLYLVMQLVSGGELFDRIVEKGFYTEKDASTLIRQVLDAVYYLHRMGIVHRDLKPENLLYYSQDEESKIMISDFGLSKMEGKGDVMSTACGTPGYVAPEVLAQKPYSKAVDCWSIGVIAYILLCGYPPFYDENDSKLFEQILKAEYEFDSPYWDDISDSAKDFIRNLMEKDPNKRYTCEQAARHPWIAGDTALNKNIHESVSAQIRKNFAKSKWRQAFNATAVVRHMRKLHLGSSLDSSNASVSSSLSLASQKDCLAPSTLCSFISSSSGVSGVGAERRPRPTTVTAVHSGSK

[19] = biological target: Calcium/calmodulin-dependent protein kinase type 1D (Homo sapiens) (UniProt Q8IU85); conditions: at 1 µM
[20] = biological target: Calcium/calmodulin-dependent protein kinase type II subunit alpha (Homo sapiens) (UniProt Q9UQM7); conditions: at 0.1 µM;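 further: reported values are averages (mean inhibition of CAMK2A)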
Sequence of Calcium/calmodulin-dependent protein kinase type II subunit alpha (Homo sapiens) (Q9UQM7 whole entry): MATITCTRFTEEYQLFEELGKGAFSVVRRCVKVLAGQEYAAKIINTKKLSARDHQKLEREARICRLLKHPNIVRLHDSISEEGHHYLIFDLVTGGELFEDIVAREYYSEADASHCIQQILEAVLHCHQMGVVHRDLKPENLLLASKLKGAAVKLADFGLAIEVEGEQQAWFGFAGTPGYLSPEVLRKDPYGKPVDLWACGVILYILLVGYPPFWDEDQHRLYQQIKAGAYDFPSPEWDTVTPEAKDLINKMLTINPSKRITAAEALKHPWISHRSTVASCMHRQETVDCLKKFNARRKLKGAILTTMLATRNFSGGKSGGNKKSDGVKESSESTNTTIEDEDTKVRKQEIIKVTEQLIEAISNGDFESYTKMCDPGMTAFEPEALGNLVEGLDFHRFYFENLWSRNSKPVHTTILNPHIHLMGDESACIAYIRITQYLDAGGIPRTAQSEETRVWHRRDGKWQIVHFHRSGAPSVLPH

Sequence of Ribosomal protein S6 kinase alpha-6 (Homo sapiens) (Q9UK32 whole entry): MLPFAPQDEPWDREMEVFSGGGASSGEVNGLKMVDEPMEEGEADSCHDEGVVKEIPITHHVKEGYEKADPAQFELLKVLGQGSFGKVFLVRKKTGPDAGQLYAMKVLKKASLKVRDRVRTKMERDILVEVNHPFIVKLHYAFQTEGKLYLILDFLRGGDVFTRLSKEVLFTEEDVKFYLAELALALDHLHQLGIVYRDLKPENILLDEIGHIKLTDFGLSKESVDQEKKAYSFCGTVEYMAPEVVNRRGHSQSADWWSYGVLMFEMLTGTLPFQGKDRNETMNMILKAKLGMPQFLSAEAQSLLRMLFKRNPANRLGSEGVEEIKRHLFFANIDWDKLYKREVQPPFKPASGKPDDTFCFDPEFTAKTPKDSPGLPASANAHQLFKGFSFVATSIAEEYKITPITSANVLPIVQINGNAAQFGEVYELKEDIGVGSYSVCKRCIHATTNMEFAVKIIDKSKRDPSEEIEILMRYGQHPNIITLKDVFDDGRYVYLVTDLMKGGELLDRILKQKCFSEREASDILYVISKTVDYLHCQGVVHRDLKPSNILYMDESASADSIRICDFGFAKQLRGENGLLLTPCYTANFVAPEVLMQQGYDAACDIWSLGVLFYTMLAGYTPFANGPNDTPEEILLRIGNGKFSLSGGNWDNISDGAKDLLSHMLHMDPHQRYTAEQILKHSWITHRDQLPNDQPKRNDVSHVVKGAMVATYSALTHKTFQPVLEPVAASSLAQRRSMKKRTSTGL

Compound: CCn1c(-c2nonc2N)nc2c(C#CC(C)(C)O)nc(OC[C@H](N)c3ccccc3)cc21
- inhibition [1]: 7.07%
- inhibition [2]: 1.86%
- inhibition [3]: 3.49%
- inhibition [4]: 5.31%
- inhibition [5]: 13.4%
- inhibition [6]: 31.1%
- inhibition [7]: 57.7%
- inhibition [8]: 17.7%
- inhibition [9]: 65.7%
- inhibition [10]: 4.97%
- inhibition [11]: 15%
- inhibition [12]: 7%
- inhibition [13]: 47.3%
- inhibition [14]: 0.45%
- inhibition [15]: 1.15%
- inhibition [16]: -0.02%
- inhibition [17]: 5.58%
- inhibition [18]: 0.96%
- inhibition [19]: 4.5%
- inhibition [20]: 2.34%

Compound: FC(F)(F)c1cccc(-c2nn3ncccc3c2-c2ccnc(Nc3ccc4c(c3)OCCO4)n2)c1
- inhibition [1]: 2.56%
- inhibition [2]: 1.35%
- inhibition [3]: 1.1%
- inhibition [4]: -3.49%
- inhibition [5]: 0.76%
- inhibition [6]: 5.14%
- inhibition [7]: 1.47%
- inhibition [8]: 1.41%
- inhibition [9]: 0.35%
- inhibition [10]: 0.93%
- inhibition [11]: 4.13%
- inhibition [12]: 1.51%
- inhibition [13]: 5.87%
- inhibition [14]: 3.69%
- inhibition [15]: 2.81%
- inhibition [16]: 2.37%
- inhibition [17]: 2.54%
- inhibition [18]: -0.54%
- inhibition [19]: 1.75%
- inhibition [20]: 1.98%

Compound: COc1ccc(CNC(=O)c2ccc(-c3cc(-c4nnc(C)o4)ccc3C)cc2)cc1
- inhibition [1]: 0.1%
- inhibition [2]: 5.7%
- inhibition [3]: 6.79%
- inhibition [4]: 4.8%
- inhibition [5]: 8.78%
- inhibition [6]: 7.73%
- inhibition [7]: 8.7%
- inhibition [8]: 0.41%
- inhibition [9]: 5.85%
- inhibition [10]: 2.84%
- inhibition [11]: 2.36%
- inhibition [12]: 2.93%
- inhibition [13]: 5.45%
- inhibition [14]: 0.61%
- inhibition [15]: 8.76%
- inhibition [16]: 3.42%
- inhibition [17]: 13%
- inhibition [18]: 1.11%
- inhibition [19]: -0.23%
- inhibition [20]: 1.23%

Compound: CCn1cc(-c2ccnc3[nH]ccc23)c(-c2cccc(NC(=O)Nc3ccc(OCc4ccccc4)cc3)c2)n1
- inhibition [1]: -1.2%
- inhibition [2]: 0.59%
- inhibition [3]: -1.2%
- inhibition [4]: -1.32%
- inhibition [5]: -1.47%
- inhibition [6]: -0.3%
- inhibition [7]: -0.15%
- inhibition [8]: 1.13%
- inhibition [9]: 1.82%
- inhibition [10]: 0.63%
- inhibition [11]: 2.24%
- inhibition [12]: -0.37%
- inhibition [13]: 1.67%
- inhibition [14]: -0.66%
- inhibition [15]: 3.32%
- inhibition [16]: 1.2%
- inhibition [17]: 0.5%
- inhibition [18]: 1.03%
- inhibition [19]: 4.92%
- inhibition [20]: 1.2%

Compound: CC1=C(C(=O)Nc2cc(Cl)c3[nH]ncc3c2)C(c2ccc(C(F)(F)F)cc2)CC(=O)N1 (stereo not given)
- inhibition [1]: 36.4%
- inhibition [2]: 4.9%
- inhibition [3]: 17.9%
- inhibition [4]: 4.31%
- inhibition [5]: 12.5%
- inhibition [6]: 8.68%
- inhibition [7]: 34.4%
- inhibition [8]: 18.4%
- inhibition [9]: 62.2%
- inhibition [10]: 5.35%
- inhibition [11]: 16.3%
- inhibition [12]: 1.17%
- inhibition [13]: 5.4%
- inhibition [14]: 0.02%
- inhibition [15]: 3.03%
- inhibition [16]: 1.64%
- inhibition [17]: 8.61%
- inhibition [18]: -0.28%
- inhibition [19]: 1.73%
- inhibition [20]: 1.03%

Compound: O=S(=O)(CCNCc1ccc(-c2ccc3ncnc(Nc4ccc(OCc5cccc(F)c5)c(Cl)c4)c3c2)o1)c1ccccc1
- inhibition [1]: 1.81%
- inhibition [2]: 4.12%
- inhibition [3]: 4.02%
- inhibition [4]: 4.25%
- inhibition [5]: 7.28%
- inhibition [6]: 6.67%
- inhibition [7]: 5.71%
- inhibition [8]: 7.7%
- inhibition [9]: 5.94%
- inhibition [10]: 3.89%
- inhibition [11]: 4.37%
- inhibition [12]: 0.36%
- inhibition [13]: 2.65%
- inhibition [14]: -0.02%
- inhibition [15]: 4.07%
- inhibition [16]: 3.29%
- inhibition [17]: 3.94%
- inhibition [18]: 1.31%
- inhibition [19]: 1.55%
- inhibition [20]: 4.23%
